An excerpt weighted towards active compounds, which were near 2.7% of everything screened.
ATXN viability: viability counter-screen for ATXN expression inhibitors | Potency, µM (highest dose often 56.7 µM), actives largely listed as cytotoxic | hit rate 0.49% among 400,000 | AID 651635 | S2 cells (HEK-293 line with an ATXN2-luciferase reporter) viability, CellTiter-Fluor protease fluorescence, 24 h; note: nearly all actives have a fitted effect of over 40% in size
ATXN2 expr inh: inhibitors of ATXN2 expression; hit rate 0.72% among 360,000; AID 1745845; HEK-293 ATXN2-luciferase reporter, luminescence, 24 h; Potency, µM (series often up to 57 µM), actives largely listed as inhibitors; note: nearly all actives have a fitted effect of over 55% in size
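ATXN2-luciferase reporter cells (luciferase flanked by upstream and downstream ATXN2 gene portions) were treated 24 h at 37 °C with compounds at up to 57 uM. SteadyGlo luminescence gave expression; GF-AFC fluorescence gave viability.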
TGFb SMAD3 inh: TGF-b pathway inhibition. HepG2 CAGA-GFP TGF-b/SMAD3 reporter, GFP fluorescence, 18 h; TGF-beta stimulated, 500 pg/mL final. Potency, µM (titrated, usually from 46.1 µM), hits mostly inhibitors. hit rate 1.2% among 410,000; note: nearly all actives have a fitted effect of over 65% in size
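HEPG2 CAGA-GFP cells (1000/well, DMEM with 1% FBS) were pre-incubated 2 h at 37 degrees C, given compound by pin tool, then stimulated with TGF-beta at 500 pg/mL final for 18 h before per-cell GFP fluorescence imaging.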
HepG2 tox: kills HepG2 cells in TGF-b inhibitor counter-screen | Potency, µM (doses to about 46.1 µM), usual class: cytotoxic | HepG2 CAGA-GFP viability, ATP luminescence, 18 h | hit rate 0.76% among 410,000
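HepG2 CAGA-GFP cells (1000/well, DMEM with 1% FBS) received compound, then TGF-beta at 500 pg/mL final, and were incubated 18 hours at 37 degrees C. Viability was read by CellTiter-Glo luminescence. Media-only wells were set as complete cell-killing and DMSO as no toxicity.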
12-LOX inh: inhibitors of human 12S-lipoxygenase ALOX12. purified 12hLO, xylenol orange hydroperoxide absorbance. Potency, µM (highest dose often 108 µM), usual class: inhibitors. hit rate 1.1% among 580,000
Target sequence (P18054 whole entry, looked up): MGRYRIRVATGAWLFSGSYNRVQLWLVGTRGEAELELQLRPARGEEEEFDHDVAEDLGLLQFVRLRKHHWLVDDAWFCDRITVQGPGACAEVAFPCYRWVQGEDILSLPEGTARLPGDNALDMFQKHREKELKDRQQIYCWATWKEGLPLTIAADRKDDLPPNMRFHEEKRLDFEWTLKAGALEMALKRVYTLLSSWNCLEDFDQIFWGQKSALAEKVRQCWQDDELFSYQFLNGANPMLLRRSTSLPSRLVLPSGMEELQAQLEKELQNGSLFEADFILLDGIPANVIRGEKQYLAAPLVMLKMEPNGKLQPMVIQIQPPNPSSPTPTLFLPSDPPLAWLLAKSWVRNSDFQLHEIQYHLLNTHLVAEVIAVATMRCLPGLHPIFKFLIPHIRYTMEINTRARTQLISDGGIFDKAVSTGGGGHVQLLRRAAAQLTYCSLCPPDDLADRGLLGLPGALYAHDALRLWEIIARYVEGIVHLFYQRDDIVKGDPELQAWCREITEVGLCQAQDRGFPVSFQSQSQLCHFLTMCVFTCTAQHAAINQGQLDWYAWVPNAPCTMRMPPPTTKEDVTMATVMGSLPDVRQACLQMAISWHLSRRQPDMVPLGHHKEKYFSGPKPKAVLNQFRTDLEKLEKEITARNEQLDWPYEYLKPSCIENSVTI
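Purified human 12hLO at 150 nM in 25 mM Hepes, 0.01% Triton X-100, pH 7.0, preincubated 15 min at room temperature with compound. Reaction started with 40 uM arachidonic acid, 30 min at room temperature. Hydroperoxide measured by Fe-xylenol orange, 573/405 nm absorbance ratio.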
Large screens that a line does not name were inactive; ! = not confirmed by another sample. Calls come from the whole dose curve; as a rule, active = well fitted curve in the direction sought with a large enough effect; inconclusive = small, poorly fitted or top-dose-only effect, or another doubt; inactive = no such curve, though single readings can be large; an effect the other way counts as inactive or inconclusive.

CCOC(=O)N1CCN(S(=O)(=O)c2ccc(C(=O)NNc3nc4c(C)cccc4s3)cc2)CC1	ATXN2 expr inh inconclusive, TGFb SMAD3 inh inconclusive, 12-LOX inh inconclusive
O=C1C(Cl)=C(NCCCO)C(=O)c2ccccc21	TGFb SMAD3 inh inconclusive
Cc1ccc(NC(=O)COc2ncnc3ccccc23)c([N+](=O)[O-])c1	none (no result: ATXN viability, ATXN2 expr inh, TGFb SMAD3 inh, HepG2 tox)
CC(C)c1ccc(/C=C(\C#N)c2nc(-c3ccc(O)cc3)cs2)cc1	ATXN2 expr inh inconclusive, TGFb SMAD3 inh inconclusive, HepG2 tox 17.8µM, 12-LOX inh inconclusive
COc1ccc2c(c1)c(CC(=O)Nc1cccc(S(N)(=O)=O)c1)c(C)n2C(=O)c1ccc(Cl)cc1	ATXN viability inconclusive, ATXN2 expr inh inconclusive, TGFb SMAD3 inh 16µM
Nc1c(C(=O)NCc2ccccc2)c2nc3ccccc3nc2n1CCCN1CCOCC1	TGFb SMAD3 inh inconclusive, HepG2 tox 17.8µM (no result: ATXN viability, ATXN2 expr inh)
CC(C)C1C(=O)N(Cc2cn(CCC3OCCCO3)nn2)CCS(=O)(=O)N1Cc1ccc(-c2ccc(Cl)cc2)cc1 (configuration not stated)	ATXN viability inconclusive
Cc1c(C(O)CN2CCN(Cc3ccc4c(c3)OCO4)CC2)c2ccccc2n1C (configuration not stated)	TGFb SMAD3 inh inconclusive, 12-LOX inh 44.7µM
CN1C(=O)N(C)C2(CCN(CCOc3ccc(F)cc3)C2)C1=O (configuration not stated)	12-LOX inh 50.1µM (no result: ATXN viability, ATXN2 expr inh, TGFb SMAD3 inh, HepG2 tox)
CC(C)C(C#CCN1CCCCC1)(c1ccccc1)c1ccccc1	12-LOX inh 20µM (no result: ATXN viability, ATXN2 expr inh, TGFb SMAD3 inh, HepG2 tox)
Cc1cccc(OCC(=O)N2CCC(c3n[nH]c(=O)n3Cc3ccc(F)cc3)CC2)c1	none (no result: ATXN viability, ATXN2 expr inh, TGFb SMAD3 inh, HepG2 tox)
CCc1ccccc1NCC(=O)Nc1sc2c(c1C#N)CCCCC2	none (no result: ATXN viability, ATXN2 expr inh, TGFb SMAD3 inh, HepG2 tox)
O=C1CN(C(=O)CNc2ccccc2C(=O)Nc2ccc(F)cc2)c2ccccc2N1	none (no result: ATXN viability, ATXN2 expr inh, TGFb SMAD3 inh, HepG2 tox)
CC1CCN(CCCn2c(=S)[nH]c3c(sc4ccc([N+](=O)[O-])cc43)c2=O)CC1	ATXN viability inconclusive, 12-LOX inh inconclusive
CCC[C@@H]1C[C@@]1(CCC)[C@@H](NP(=O)(c1ccccc1)c1ccccc1)c1ccc(C(=O)OC)cc1	ATXN viability inconclusive, ATXN2 expr inh inconclusive, TGFb SMAD3 inh 11.2µM, HepG2 tox 14.1µM
O=[N+]([O-])c1ccc(Sc2nnnn2-c2ccccc2)nc1	ATXN viability inconclusive, ATXN2 expr inh inconclusive, TGFb SMAD3 inh 16µM
Cn1c(=O)[nH]c(=O)c2c1nc(N1CCN(CC(N)=O)CC1)n2Cc1ccc(Cl)cc1	none (no result: ATXN viability, ATXN2 expr inh, TGFb SMAD3 inh, HepG2 tox)
CCn1c(=O)c([N+](=O)[O-])c(NCCN(C)C)c2ccccc21	ATXN viability inconclusive
CCOC(=O)c1ccccc1NC(=O)CSc1nc2ncccc2o1	HepG2 tox 2µM
COC(=O)c1cccc(C#CC(NP(=O)(c2ccccc2)c2ccccc2)c2ccccc2)c1 (configuration not stated)	ATXN viability inconclusive, ATXN2 expr inh inconclusive, TGFb SMAD3 inh inconclusive, 12-LOX inh inconclusive
Cc1cc(C)c2nc(N(CCCN(C)C)C(=O)c3ccc(S(=O)(=O)N4CCCCCC4)cc3)sc2c1	ATXN2 expr inh inconclusive, TGFb SMAD3 inh 16µM, 12-LOX inh inconclusive
CCOCCSc1nnc(-c2nn(Cc3ccccc3)c(=O)c3ccccc23)o1	12-LOX inh 28µM (no result: ATXN viability, ATXN2 expr inh, TGFb SMAD3 inh, HepG2 tox)
COc1cccc(C(=O)Nc2nc(SCc3ccc(Cl)cc3)n[nH]2)c1	HepG2 tox 15.8µM
COc1cc(SC)ccc1C(=O)OCC(=O)NCc1cccs1	none (no result: ATXN viability, ATXN2 expr inh, TGFb SMAD3 inh, HepG2 tox)
CCN(CC)CCN1CCN(c2cncc(-c3cccc(N)c3)n2)CC1	ATXN viability inconclusive, 12-LOX inh inconclusive
O=C(O)Cn1ccc2cc(OCCc3cccc(-c4ccc(F)cc4)c3)cnc21	12-LOX inh 50µM (no result: ATXN viability, ATXN2 expr inh, TGFb SMAD3 inh, HepG2 tox)
COc1cc(-c2ccnc3nc(-c4ccco4)nn23)cc(OC)c1OC	none (no result: ATXN viability, ATXN2 expr inh, TGFb SMAD3 inh, HepG2 tox)
Cc1ccc(C)c(CN2CCC(CNC(=O)Nc3ccc(Br)cc3F)CC2)c1	ATXN viability inconclusive, ATXN2 expr inh 20µM!, TGFb SMAD3 inh inconclusive
CCSC1=NSC2=NC(=O)/C(=C\c3coc4ccccc4c3=O)C(=N)N12	12-LOX inh 45µM
O=C1OC(/C=C/c2ccc(Cl)cc2)=NC/1=C/c1ccco1	12-LOX inh 40µM
O=C(COC(=O)C1CC2C=CC1C2)Nc1ccc([N+](=O)[O-])cc1 (configuration not stated)	none
Cc1ccc(-c2nn(-c3ccccc3)cc2CO)cc1	none
Cc1cccc(C(=O)Nc2cccc3ccc(C)nc23)c1	none (no result: ATXN viability, ATXN2 expr inh, TGFb SMAD3 inh, HepG2 tox)

Bioassay records (PubChem BioAssay)
